From PubChem BioAssay (NCI)
The panel holds about 83,000 compounds, 20% with a hit somewhere; the sample as a whole holds those more often.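 The endpoint reported here, percent growth, reads 100 for growth as untreated, 0 for no net growth and -100 for all cells dead.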 Activity calls are given as the source filed them. How the source made its calls: active means growth percent below 10; inactive means the rest.

What was measured:
Experiment in all cases: NCI-60 one-dose screen, 48 h (100 = growth as untreated, 0 = no growth, -100 = all killed)
Settings in all cases: 10 µM unless noted
T-47D breast = test system: T-47D breast
BT-549 breast = test system: BT-549 breast
MDA-MB-435 melanoma = test system: MDA-MB-435 melanoma
SW-620 colon = test system: SW-620 colon
MCF7 breast = test system: MCF7 breast
HCT-116 colon = test system: HCT-116 colon
HCC-2998 colon = test system: HCC-2998 colon
KM12 colon = test system: KM12 colon

Measured: growth

COc1ccc(/C=C2\COc3ccc(O)c(O)c3C2=O)c(OC)c1OC
active: MDA-MB-435 melanoma 8.59% | SW-620 colon 9.64%
inactive: T-47D breast 12.1% | BT-549 breast 46.9% | MCF7 breast 14.8% | HCT-116 colon 14.6% | HCC-2998 colon 65.6% | KM12 colon 33.5%

CCOC(=O)CCCn1c(-c2ccccc2)cc(-c2ccccc2)c(C#N)c1=O
inactive: T-47D breast 93.6% | BT-549 breast 93.9% | MDA-MB-435 melanoma 50% | SW-620 colon 88.3% | MCF7 breast 89.6% | HCT-116 colon 75.5% | HCC-2998 colon 98.2% | KM12 colon 83.4%

COC(=O)c1nc(-c2ccc(C)cc2)oc1S(=O)(=O)c1ccc(Cl)cc1
inactive: T-47D breast 88.6% | BT-549 breast 83.4% | MDA-MB-435 melanoma 107% | SW-620 colon 80% | MCF7 breast 89.8% | HCT-116 colon 77.7% | HCC-2998 colon 112% | KM12 colon 116%

O=C1OCC2=C1C(c1cccc(C(F)(F)F)c1)c1cc3c(cc1N2CCO)CCC3 (stereo not drawn)
active: MDA-MB-435 melanoma -44.3% | HCT-116 colon 4.17% | KM12 colon 4.92%
inactive: T-47D breast 75% | BT-549 breast 22% | SW-620 colon 24% | MCF7 breast 16.3% | HCC-2998 colon 11.2%

O=C(NCc1ccc(Cn2c(=O)sn(-c3ccc(Cl)cc3)c2=O)cc1)OCc1ccc2c(Cl)cc(Cl)c(O)c2n1
inactive: T-47D breast 60.2% | BT-549 breast 60.6% | MDA-MB-435 melanoma 54.7% | SW-620 colon 49.3% | MCF7 breast 50.3% | HCT-116 colon 29.3% | HCC-2998 colon 67.9% | KM12 colon 23.5%

CCN1CCN(C(=O)[C@]23CC[C@@H](C)[C@H](C)[C@@H]2C2=CC[C@@H]4[C@@]5(C)CCC(=O)C(C)(C)[C@@H]5CC[C@@]4(C)[C@]2(C)CC3)CC1
inactive: MDA-MB-435 melanoma 11%
active: T-47D breast 8.54% | BT-549 breast -26% | SW-620 colon -50.4% | MCF7 breast 4.77% | HCT-116 colon -48.3% | HCC-2998 colon 0.569% | KM12 colon 6.9%
